ANO1 block = mouse TMEM16A channel inhibition, primary screen; HEK293 TMEM16A/YFP iodide influx fluorescence, ionomycin; normalized B-score (activity score, 25-100; higher = stronger inhibition) at 10 µM; 310,000 tested, 1.2% active;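 active = ratio plate-corrected score three or more library SD toward inhibition, starting fluorescence score within five deviations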;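 also: score derived from kinetic fluorescence span divided by baseline fluorescence per well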
CHT block = inhibits the human high affinity choline transporter; Q9GZV3; CHT-expressing cells, membrane potential dye, choline response; hits give low values; B-score at 10 µM; 310,000 tested, 0.86% active; AID 488975;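 active = B-score over 3 SD under the library average, and starting fluorescence ratio not unusually high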;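 also: choline stimulus applied at its EC90 after an EC20 pre-addition; B-score computed on integrated fluorescence ratio after choline addition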
Target sequence (Q9GZV3 whole entry, looked up): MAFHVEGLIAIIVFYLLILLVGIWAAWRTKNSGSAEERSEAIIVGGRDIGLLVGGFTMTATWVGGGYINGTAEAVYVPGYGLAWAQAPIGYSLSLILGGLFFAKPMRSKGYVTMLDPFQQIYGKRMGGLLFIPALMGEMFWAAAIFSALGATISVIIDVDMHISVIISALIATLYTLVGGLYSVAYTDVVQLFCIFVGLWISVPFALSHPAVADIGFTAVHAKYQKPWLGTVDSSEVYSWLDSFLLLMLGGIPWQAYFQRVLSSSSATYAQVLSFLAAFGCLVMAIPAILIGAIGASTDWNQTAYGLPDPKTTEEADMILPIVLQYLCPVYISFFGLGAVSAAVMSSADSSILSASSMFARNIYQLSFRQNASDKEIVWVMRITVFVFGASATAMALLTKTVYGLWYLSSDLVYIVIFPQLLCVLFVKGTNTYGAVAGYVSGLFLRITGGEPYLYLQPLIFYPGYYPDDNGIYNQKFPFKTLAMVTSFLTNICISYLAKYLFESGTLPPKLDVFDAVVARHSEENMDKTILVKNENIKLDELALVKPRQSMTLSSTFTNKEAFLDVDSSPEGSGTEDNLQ
ANO1 activ = activators or potentiators of mouse TMEM16A chloride channel; Q8BHY3; HEK293 TMEM16A/YFP-H148Q/I152L, iodide quench fluorescence; hits give low values; AID 623877; 340,000 tested, 0.3% active; B-score at 10 µM;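 active = fluorescence-ratio B-score plate-corrected deviation score at least 3 library SD below zero, with starting fluorescence score within 5 deviations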;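 also: channel opened by trigger with iodide after compound preincubation; score built on the fluorescence ratio of max minus min over baseline; more negative score means more quench and so TMEM16A activation or potentiation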
CHT allo act = allosterically activates the human high affinity choline transporter; Q9GZV3; CHT-expressing cells, membrane potential dye, choline EC20; hits give high values; LV-AA mutant CHT in HEK293 cells; B-score at 10 µM; 310,000 tested, 0.49% active;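 active = initial fluorescence not abnormally high and integrated response B-score, plate-corrected, over 3 SD above library mean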
GPR7 antagonist = antagonists of human GPR7 (neuropeptides B/W receptor 1); 290,000 tested, 1.1% active; AID 1861; P48145; GPR7-expressing cells, fluorescence antagonist assay; inhibition, % at 4.4 µM; in the data active = inhibition above about 16%, passing the limit was not always enough;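 also: cells stimulated with the agonist NPW; 0% = agonist with vehicle and 100% = vehicle without agonist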
Kir21 block = inhibitors of mouse Kir2.1 inward-rectifier potassium channel | P35561 | HEK293-Kir2.1, FluxOR thallium flux fluorescence; hits give low values | B-score at 10 µM | 310,000 tested, 0.85% active | AID 1672;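 active = fluorescence ratio B-score at or below minus 3 SD of library scores, with starting-brightness B-score within 2 SD, cut at about -4.2 in these data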;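 also: channel flux triggered by added potassium and thallium sulfate stimulus; B-score of peak minus minimum fluorescence over baseline after thallium stimulus; more negative B-score means stronger Kir2.1 block with less thallium influx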
Starred values were filed as active, the others as inactive; i = inactive; nt = not tested or not shown. A selection: hits, their analogues and other compounds. The true share with any hit is near 3.7%.

SMILES	ANO1 block	CHT block	ANO1 activ	CHT allo act	GPR7 antagonist	Kir21 block
COc1ccc(CCNc2nc(-c3ccncc3)cs2)cc1OC	i	i	i	i	4.7	-4.02
CC(C)OCCCNC(=O)C(NS(=O)(=O)c1ccc2c(c1)c(=O)n(C)c(=O)n2C)c1ccccc1 (stereo not drawn)	i	i	nt	i	-17.3	-1.01
N#C/C(=C(/O)c1ccc2c(c1)OCO2)c1nc2cc(C(F)(F)F)ccc2s1	100*	-8.31*	i	i	-6.4	-2.16
Cc1ccc(-c2nnc(N3CCN(C(=O)Cn4c(=O)n(C)c5ccccc54)CC3)c3ccccc23)cc1	i	i	i	i	-7.4	-0.52
Cc1ccc(OCC(=O)N2CCc3ccccc3C2)cc1	i	i	i	i	8.6	-0.01
Cc1cc(C)c(S(=O)(=O)NCc2ccc3c(c2)OCO3)cc1C	i	i	i	i	-7.8	-4.26*
CCN1C(=NCCc2cccs2)N[C@@H](c2cccs2)C(C(=O)OC)=C1C	i	i	i	i	24.4	-6.03*
c1ccc(COc2ccc(-c3sc(Nc4ccccc4)n[n+]3-c3ccccc3)cc2)cc1	i	i	nt	7.99*	9.4	1.22
COC(=O)[C@@]12CCCCN1[C@H](c1ccc(-c3ccc(C(C)=O)cc3)cc1)[C@@H]1C(=O)N(C)C(=O)[C@@H]12	i	i	i	i	nt	-0.46
Cc1ccc(NC(=O)c2nc(C)n(-c3ccc([N+](=O)[O-])cc3)n2)cc1	i	i	i	i	-0.7	-0.38
CCCC(=O)Oc1c(S(=O)(=O)c2ccc(C)cc2)c(C)nn1C(C)(C)C	i	i	i	i	-9.6	-0.02
CN1CCN(CC(=O)Nc2c(C#N)cnn2-c2ccccc2)CC1	i	i	i	i	-15.3	0.47
CCSc1nc(N)c2c3c(sc2n1)CN(C)CC3	i	i	nt	6.29*	7.6	-0.9
Nc1cccc(S(=O)(=O)Nc2ccccc2)c1	i	i	i	i	-12.0	-2.05
CC(C)=CCc1cc(-c2oc3cc(O)cc(O)c3c(=O)c2O)ccc1O	i	i	i	i	nt	0.58
CCn1c(CNC(=O)COc2ccc(C(C)C)cc2)nnc1SCC(=O)Nc1ccccc1C(C)C	25*	i	i	i	-14.6	-0.13
O=C(/C=C/c1ccc(Cl)cc1Cl)NCCSCc1ccccc1	100*	i	i	i	0.1	1.08
CC(=O)NC1=NN(C(C)=O)C2(S1)C(=O)N(CC(C)C)c1ccc(C)cc12 (stereo not drawn)	i	i	i	i	-0.9	0.45
CCN(CC)N=Nc1ccc(S(N)(=O)=O)cc1	i	i	-6.15*	i	-9.7	-0.99
COc1cc(-c2nnc(COC(=O)c3ccc(C)o3)o2)cc(OC)c1OC	nt	nt	i	nt	nt	nt
CCc1noc2c1/C(=N\O)CC(c1ccccc1)C2 (stereo not drawn)	i	i	i	i	21.7	-0.01
Cc1ccc(-c2nn(CC(=O)NCc3cc(-c4nn(C)c(=O)c5ccccc45)ccc3C)c(=O)c3ccccc23)cc1	i	i	-7.78*	i	6.4	0.04
Cc1ccc(C)c(-c2cc(C(=O)NNC(=S)NCC(C)C)c3ccccc3n2)c1	100*	i	i	i	-9.4	1.94
O=C(CN1CCN(S(=O)(=O)c2ccc(C(F)(F)F)cc2)CC1)N1CCNC1=O	nt	nt	i	nt	nt	nt
CCCC(=O)NCc1cc(-c2nn(C)c(=O)c3ccccc23)ccc1C	i	i	i	i	-1.4	-0.02
SMILES	ANO1 block	CHT block	ANO1 activ	CHT allo act	GPR7 antagonist	Kir21 block
COc1ccc2nc(SCCOC(=O)Nc3ccc(Cl)cc3)nc(C)c2c1	25*	i	i	i	-7.5	-5.68*
N#CC1=C(N)C2=CCCC[C@H]2[C@H](c2cccc(F)c2)C1(C#N)C#N	i	i	i	i	-0.1	-5.37*
CC(=O)N(C)c1ccc(NCc2cc(=O)oc3cc(C)c(O)cc23)cc1	i	i	i	i	27.0	-0.13
O=C(Nc1ccccc1)c1ccccc1OCC(O)CN1C(=O)c2ccccc2S1(=O)=O (stereo not drawn)	100*	i	i	i	-3.1	2.55
Cc1ccc(CN2CCN(Cc3cn[nH]c3-c3cccc(F)c3)CC2CCO)o1 (stereo not drawn)	i	i	i	i	-5.2	-0.01
CC(Cl)C(=O)Nc1cc(C(F)(F)F)ccc1N1CCOCC1 (stereo not drawn)	i	i	i	i	-13.2	-0.57
COc1ccc(OC)c(NS(=O)(=O)c2ccc3c(c2)n(C)c(=O)n3C)c1	i	i	i	i	-6.1	-0.47

Screening results from PubChem BioAssay.
